Results published in the supplement of paper PMC11732987, “Enantioselective OTUD7B fragment discovery through chemoproteomics screening and high-throughput optimisation” (Communications Chemistry, 2025).

Experiments:
Assay in all cases: log2 ratio of Biotin-Ahx-Ub-VS probe labelling (fragment/DMSO); higher = less target engagement (more negative = stronger competition), active = hit call of the paper (q ≤ 0.05, log2 ratio ≤ -1)
Conditions in all cases: compound concentration: 200 uM; treatment time: 3 h
USP9X = USP9X (UniProt Q93008)
In short: (§1)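 HEK293T lysate (495 µg per sample, in Tris/CHAPS/IGEPAL buffer with protease inhibitors) was exposed in triplicate for 3 h to fragment at 200 µM or to vehicle, then to Biotin-Ahx-Ub-VS at 0.5 µM final for 1 h. Labelled DUBs were enriched on NeutrAvidin, digested with LysC and trypsin, and analysed by diaPASEF LC-MS/MS. Spectronaut label-free quantities were normalised to the global median, and values are average log2 ratios of fragment over vehicle from an unpaired t-test. Only proteins with ≥2 unique peptides were used.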

UniProt O00487 = biological target: UniProt O00487
In short: as §1

UniProt O00507 = biological target: UniProt O00507
In short: as §1

UniProt P51784 = biological target: UniProt P51784
In short: as §1

UniProt Q5T2D3 = biological target: T1, UniProt Q5T2D3
T1 sequence (whole entry): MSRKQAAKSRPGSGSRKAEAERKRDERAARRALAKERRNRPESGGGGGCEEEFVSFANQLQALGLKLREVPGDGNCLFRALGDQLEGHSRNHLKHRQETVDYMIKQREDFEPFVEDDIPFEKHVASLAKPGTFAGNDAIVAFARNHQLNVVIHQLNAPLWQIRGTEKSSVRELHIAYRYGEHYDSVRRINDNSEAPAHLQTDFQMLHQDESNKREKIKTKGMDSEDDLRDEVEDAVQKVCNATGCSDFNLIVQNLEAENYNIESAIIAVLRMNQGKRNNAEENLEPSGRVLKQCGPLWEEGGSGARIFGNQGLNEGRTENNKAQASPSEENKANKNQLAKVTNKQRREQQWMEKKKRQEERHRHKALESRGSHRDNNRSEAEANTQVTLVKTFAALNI
In short: as §1

UniProt Q8TE49 = biological target: T2, UniProt Q8TE49
T2 sequence (whole entry): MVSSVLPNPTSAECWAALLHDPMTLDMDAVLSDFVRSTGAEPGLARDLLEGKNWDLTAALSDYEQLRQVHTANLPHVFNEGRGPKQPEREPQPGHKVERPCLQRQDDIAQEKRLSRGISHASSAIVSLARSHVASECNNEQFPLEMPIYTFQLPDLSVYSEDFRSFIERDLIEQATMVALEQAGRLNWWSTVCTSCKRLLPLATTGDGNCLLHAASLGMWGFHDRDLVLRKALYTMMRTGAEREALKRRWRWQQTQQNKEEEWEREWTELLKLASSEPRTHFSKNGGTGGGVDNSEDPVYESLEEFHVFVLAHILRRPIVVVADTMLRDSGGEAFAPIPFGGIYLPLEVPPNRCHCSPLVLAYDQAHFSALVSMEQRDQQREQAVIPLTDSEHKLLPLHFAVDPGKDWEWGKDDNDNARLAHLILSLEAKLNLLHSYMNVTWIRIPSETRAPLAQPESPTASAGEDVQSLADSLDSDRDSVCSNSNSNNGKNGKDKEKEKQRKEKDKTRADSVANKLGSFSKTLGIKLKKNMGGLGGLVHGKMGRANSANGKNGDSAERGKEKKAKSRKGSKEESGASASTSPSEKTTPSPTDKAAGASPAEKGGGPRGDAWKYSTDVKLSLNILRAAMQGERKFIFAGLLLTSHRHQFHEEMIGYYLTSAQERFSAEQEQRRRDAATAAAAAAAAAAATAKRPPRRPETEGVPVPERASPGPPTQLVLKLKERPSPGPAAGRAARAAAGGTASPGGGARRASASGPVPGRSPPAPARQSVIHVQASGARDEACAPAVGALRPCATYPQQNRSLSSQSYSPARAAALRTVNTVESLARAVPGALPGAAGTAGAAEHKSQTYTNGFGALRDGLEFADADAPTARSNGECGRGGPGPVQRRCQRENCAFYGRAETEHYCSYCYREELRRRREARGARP
In short: as §1

UniProt Q9P2H5 = biological target: T3, UniProt Q9P2H5
T3 sequence (whole entry): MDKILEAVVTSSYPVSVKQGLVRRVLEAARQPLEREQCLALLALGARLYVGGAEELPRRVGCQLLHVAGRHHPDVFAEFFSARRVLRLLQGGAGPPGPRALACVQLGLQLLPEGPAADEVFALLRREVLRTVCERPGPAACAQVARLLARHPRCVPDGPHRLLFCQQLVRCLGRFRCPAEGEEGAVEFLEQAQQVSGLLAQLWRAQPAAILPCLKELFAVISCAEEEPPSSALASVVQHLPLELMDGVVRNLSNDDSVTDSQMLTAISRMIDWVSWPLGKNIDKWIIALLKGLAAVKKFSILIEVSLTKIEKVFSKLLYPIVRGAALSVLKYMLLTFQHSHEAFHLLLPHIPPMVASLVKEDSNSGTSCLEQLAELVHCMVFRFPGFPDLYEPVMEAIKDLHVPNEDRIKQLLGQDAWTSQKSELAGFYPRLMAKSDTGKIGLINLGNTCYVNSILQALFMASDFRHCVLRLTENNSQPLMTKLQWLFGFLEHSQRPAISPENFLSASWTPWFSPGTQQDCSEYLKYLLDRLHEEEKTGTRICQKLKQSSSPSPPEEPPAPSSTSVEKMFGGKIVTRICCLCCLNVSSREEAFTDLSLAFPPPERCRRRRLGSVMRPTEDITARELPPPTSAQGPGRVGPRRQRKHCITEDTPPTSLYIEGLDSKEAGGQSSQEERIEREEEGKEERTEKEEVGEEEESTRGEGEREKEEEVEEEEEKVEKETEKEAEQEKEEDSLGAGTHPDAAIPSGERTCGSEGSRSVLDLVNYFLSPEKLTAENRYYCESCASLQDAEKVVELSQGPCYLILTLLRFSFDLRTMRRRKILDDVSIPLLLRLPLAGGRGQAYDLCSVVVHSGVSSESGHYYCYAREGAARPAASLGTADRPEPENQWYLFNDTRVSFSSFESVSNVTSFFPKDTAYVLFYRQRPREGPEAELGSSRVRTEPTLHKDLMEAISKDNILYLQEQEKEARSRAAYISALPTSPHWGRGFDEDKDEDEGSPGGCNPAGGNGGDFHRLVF
In short: as §1

UniProt Q9UGI0 = biological target: T4, UniProt Q9UGI0
T4 sequence (whole entry): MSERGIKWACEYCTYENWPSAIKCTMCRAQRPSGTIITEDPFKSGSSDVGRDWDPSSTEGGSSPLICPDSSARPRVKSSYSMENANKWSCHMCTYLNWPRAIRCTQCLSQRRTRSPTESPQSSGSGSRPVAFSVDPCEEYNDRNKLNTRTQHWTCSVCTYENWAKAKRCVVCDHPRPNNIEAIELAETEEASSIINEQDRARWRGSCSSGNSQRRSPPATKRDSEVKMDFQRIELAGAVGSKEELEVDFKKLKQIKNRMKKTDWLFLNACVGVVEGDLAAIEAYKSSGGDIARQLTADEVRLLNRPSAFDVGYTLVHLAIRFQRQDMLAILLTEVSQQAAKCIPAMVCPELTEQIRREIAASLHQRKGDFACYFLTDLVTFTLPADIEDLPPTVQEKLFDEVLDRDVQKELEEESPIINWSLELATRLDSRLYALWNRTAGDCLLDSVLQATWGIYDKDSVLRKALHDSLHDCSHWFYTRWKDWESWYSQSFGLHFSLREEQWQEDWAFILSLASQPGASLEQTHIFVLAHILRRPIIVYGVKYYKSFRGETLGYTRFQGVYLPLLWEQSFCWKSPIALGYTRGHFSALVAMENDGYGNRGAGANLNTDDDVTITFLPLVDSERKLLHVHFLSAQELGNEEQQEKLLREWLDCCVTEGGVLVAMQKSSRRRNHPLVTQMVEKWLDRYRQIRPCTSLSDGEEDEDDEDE
In short: as §1

YOD1 = biological target: T5, YOD1 (UniProt Q5VVQ6)
T5 sequence (whole entry): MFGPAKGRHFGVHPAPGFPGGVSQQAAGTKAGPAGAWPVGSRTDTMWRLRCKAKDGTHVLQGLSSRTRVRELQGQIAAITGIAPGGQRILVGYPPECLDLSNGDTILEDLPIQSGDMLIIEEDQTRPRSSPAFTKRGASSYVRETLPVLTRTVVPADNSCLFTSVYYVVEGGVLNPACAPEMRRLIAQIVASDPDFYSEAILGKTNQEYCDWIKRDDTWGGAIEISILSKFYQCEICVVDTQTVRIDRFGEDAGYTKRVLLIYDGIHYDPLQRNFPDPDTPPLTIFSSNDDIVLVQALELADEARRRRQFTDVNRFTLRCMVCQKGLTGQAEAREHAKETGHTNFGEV
In short: as §1

Measured: log2 ratio of Biotin-Ahx-Ub-VS probe labelling

Chain of UniProt P51784 (P51784 whole entry): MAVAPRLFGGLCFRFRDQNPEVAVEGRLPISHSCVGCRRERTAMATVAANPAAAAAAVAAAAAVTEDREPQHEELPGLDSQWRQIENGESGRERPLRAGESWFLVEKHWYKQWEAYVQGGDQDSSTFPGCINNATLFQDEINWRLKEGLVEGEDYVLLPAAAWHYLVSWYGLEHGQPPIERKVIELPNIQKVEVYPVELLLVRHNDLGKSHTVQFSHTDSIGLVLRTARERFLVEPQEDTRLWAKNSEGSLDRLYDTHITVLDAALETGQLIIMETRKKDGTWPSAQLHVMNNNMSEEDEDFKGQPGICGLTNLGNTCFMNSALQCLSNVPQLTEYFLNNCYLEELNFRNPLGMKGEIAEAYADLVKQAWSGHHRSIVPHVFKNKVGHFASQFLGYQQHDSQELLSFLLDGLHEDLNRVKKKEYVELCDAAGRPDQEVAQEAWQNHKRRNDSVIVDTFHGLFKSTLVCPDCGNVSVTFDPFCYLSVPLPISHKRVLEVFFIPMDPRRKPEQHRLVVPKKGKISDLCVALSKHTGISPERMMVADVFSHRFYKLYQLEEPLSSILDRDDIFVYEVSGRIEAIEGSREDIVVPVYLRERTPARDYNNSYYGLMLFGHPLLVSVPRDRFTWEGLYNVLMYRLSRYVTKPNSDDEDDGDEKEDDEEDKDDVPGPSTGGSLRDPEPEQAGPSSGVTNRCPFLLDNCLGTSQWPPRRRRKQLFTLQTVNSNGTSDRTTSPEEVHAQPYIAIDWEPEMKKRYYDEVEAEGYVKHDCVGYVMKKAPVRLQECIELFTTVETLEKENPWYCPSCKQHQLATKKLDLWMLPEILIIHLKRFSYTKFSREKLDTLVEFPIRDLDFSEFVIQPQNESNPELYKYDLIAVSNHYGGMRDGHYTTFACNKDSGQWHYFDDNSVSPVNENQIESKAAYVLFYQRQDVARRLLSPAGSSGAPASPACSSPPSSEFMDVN
Chain of UniProt O00507 (O00507 whole entry): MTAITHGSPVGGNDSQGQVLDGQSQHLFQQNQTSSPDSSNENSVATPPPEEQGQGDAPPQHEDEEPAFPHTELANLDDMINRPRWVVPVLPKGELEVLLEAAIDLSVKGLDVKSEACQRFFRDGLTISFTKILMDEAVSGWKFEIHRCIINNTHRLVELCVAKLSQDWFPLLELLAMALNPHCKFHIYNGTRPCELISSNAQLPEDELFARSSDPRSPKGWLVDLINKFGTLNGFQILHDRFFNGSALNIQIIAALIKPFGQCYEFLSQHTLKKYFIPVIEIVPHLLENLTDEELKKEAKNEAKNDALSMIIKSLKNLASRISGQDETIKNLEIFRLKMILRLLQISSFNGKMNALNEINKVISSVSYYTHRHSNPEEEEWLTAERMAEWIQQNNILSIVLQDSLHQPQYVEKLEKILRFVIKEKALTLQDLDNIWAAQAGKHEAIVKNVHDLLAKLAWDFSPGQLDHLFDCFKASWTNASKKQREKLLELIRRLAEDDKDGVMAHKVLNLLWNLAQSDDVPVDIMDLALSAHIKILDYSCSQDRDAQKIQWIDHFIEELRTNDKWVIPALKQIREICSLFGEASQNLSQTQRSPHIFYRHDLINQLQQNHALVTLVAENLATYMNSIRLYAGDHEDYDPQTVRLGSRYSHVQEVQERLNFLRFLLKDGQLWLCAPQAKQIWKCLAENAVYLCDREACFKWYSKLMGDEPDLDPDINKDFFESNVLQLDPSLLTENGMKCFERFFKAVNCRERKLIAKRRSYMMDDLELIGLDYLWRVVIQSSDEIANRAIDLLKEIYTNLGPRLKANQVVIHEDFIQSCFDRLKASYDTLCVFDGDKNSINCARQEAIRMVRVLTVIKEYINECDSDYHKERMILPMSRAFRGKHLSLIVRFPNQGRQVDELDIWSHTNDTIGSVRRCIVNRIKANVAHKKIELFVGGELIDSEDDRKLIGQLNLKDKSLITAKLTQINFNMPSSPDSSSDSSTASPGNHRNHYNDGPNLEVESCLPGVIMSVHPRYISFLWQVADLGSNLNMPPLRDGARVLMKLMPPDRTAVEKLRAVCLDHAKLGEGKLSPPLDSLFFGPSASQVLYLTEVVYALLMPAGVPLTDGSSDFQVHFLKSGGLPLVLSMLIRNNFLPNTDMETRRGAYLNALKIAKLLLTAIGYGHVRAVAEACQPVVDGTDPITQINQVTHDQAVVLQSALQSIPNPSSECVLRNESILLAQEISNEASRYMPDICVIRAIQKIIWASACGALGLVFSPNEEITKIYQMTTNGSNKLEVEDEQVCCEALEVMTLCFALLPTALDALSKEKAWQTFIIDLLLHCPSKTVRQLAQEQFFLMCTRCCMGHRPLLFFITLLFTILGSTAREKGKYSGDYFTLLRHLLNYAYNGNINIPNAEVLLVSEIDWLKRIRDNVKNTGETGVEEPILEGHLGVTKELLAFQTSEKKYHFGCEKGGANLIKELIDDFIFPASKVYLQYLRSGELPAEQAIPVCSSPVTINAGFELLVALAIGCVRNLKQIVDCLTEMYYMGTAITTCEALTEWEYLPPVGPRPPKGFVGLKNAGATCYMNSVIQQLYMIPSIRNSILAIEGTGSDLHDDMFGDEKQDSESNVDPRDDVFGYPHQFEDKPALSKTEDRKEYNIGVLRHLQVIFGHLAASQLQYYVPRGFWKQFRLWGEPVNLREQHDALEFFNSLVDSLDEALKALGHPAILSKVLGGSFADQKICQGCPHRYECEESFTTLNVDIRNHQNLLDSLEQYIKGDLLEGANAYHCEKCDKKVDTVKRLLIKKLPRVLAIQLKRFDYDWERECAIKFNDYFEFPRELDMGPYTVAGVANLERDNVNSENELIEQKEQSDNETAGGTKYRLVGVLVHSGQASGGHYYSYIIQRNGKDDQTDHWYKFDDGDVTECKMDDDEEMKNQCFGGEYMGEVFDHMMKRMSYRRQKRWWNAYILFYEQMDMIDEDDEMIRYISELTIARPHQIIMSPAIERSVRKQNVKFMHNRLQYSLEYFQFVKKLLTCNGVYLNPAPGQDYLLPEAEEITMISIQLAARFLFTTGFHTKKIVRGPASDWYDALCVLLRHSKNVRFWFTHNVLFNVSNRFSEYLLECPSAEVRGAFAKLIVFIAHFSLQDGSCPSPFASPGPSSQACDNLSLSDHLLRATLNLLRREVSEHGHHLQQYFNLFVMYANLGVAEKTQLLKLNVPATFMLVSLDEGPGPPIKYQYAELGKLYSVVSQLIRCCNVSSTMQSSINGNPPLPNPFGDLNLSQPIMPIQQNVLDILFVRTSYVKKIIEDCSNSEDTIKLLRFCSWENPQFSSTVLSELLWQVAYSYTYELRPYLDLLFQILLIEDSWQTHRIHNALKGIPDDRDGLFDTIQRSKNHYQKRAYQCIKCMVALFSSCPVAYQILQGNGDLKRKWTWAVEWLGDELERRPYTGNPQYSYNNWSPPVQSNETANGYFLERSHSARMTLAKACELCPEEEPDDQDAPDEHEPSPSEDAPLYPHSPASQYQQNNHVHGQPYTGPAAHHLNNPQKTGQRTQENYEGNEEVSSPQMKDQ
Chain of UniProt O00487 (O00487 whole entry): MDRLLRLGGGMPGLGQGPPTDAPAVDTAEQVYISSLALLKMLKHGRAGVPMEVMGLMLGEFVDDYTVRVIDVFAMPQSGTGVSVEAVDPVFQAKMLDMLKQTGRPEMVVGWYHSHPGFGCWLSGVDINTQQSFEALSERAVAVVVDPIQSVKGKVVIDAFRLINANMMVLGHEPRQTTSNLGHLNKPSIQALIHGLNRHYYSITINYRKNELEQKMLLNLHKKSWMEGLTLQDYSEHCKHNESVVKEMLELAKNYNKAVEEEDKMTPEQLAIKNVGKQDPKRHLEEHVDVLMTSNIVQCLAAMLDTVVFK

Cl.O=C(CN1CCN(C(=O)CCl)CC1)Nc1ccc(F)cc1
inactive: USP9X 0.0748 | UniProt O00487 -0.0621 | UniProt O00507 0.543 | UniProt P51784 0.0839 | UniProt Q5T2D3 -0.013 | UniProt Q8TE49 -0.19 | UniProt Q9P2H5 -0.164 | UniProt Q9UGI0 -0.166 | YOD1 0.204
